# Reference: PubChem BioAssay (NCATS)
# Records with an inconclusive call do not appear. A call without a number means that no potency is given here. Activity calls are given as the source filed them. Unless noted, calls come from the whole dose curve; as a rule, active = well fitted curve in the direction sought with a large enough effect; inconclusive = small, poorly fitted or top-dose-only effect, or another doubt; inactive = no such curve, though single readings can be large; an effect the other way counts as inactive or inconclusive.
# Legend:
# [1] = Primary qHTS for small molecule stabilizers of the endoplasmic reticulum resident proteome: Secreted ER Calcium Modulated Protein (SERCaMP) assay (AID 1508630); conditions: SH-SY5Y GLuc-SERCaMP (Gaussia luciferase released on ER calcium loss) secretion, thapsigargin, luminescence; series mostly up to 38.4 µM
# How it was run: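 GLuc-SERCaMP-expressing SH-SY5Y cells, pretreated 16 h with compound, are challenged with thapsigargin to empty ER calcium stores; after 4 h, coelenterazine is added directly to the medium and luminescence is imaged.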
# Papain (Carica papaya) = Papain (Carica papaya) (UniProt P00784); assay: Primary qHTS assay for inhibitors of the protease papain (AID 1645873); conditions: papain Z-FR-AMC cleavage, AMC fluorescence; series mostly up to 49.8 µM;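 note: papain turnover of Z-FR-AMC read as the AMC fluorescence gain over 10 min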; note: potency is the fitted concentration of half-maximal effect
# [2] = Primary qHTS for inhibitors of nuclear receptor binding SET domain protein 2 (NSD2) in an isogenic RCH-ACV NSD2 p.E1099K mutant (9B) (AID 1645876); conditions: RCH-ACV NSD2 E1099K (9B) viability, CellTiter-Glo, 72 h; series mostly up to 44.9 µM; note: nearly all actives have a fitted effect of over 70% in size; note: potency is the fitted concentration of half-maximal effect
# [3] = Primary qHTS for inhibitors of nuclear receptor binding SET domain protein 2 (NSD2) in an RCH-ACV wild type WT cells (2C) (AID 1645877); conditions: RCH-ACV (leukaemia line) NSD2 WT (2C) viability, CellTiter-Glo, 72 h; series mostly up to 44.9 µM; note: nearly all actives have a fitted effect of over 70% in size; note: potency is the fitted concentration of half-maximal effect
# [4] = target: Cytochrome P450 2D6 (Homo sapiens) (UniProt P10635); assay: Cytochrome P450 family 2 subfamily D member 6 (CYP2D6) small molecule antagonists: luciferase biochemical (cell-free) qHTS assay (AID 1645840; active = well fitted curve in the direction sought with a large enough effect in the repeat runs; an effect the other way counts as inactive or inconclusive; note: nearly all actives have a fitted effect of over 55% in size; note: potency is the fitted concentration of half-maximal effect); conditions: P450-Glo CYP2D6 enzyme, luciferin luminescence, 1 h; series mostly up to 57.4 µM
# How it was run: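 P450-Glo luminescent screen: recombinant CYP2D6 enzyme–proluciferin substrate mix preincubated with compound 10 min at room temperature, then NADPH regeneration added for 1 h at room temperature. Detection reagent added for 20 min; luciferin light read as relative luminescence units.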
# [5] = target: Cytochrome P450 2C9 (Homo sapiens) (UniProt P11712); assay: Cytochrome P450 family 2 subfamily C member 9 (CYP2C9) small molecule antagonists: luciferase biochemical (cell-free) qHTS assay (AID 1645842; active = well fitted curve in the direction sought with a large enough effect in the repeat runs; an effect the other way counts as inactive or inconclusive; note: nearly all actives have a fitted effect of over 55% in size; note: potency is the fitted concentration of half-maximal effect); conditions: P450-Glo CYP2C9 enzyme assay, luciferin luminescence; series mostly up to 57.4 µM
# How it was run: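 Luminescence, after 20 min with luciferin detection reagent, reflected CYP2C9 turnover during a 1 h NADPH-driven reaction at 37C. Enzyme-substrate mix contained 0.4% bovine serum albumin and was preincubated with compound 10 min at room temperature.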
# [6] = Cytotoxicity counterscreen for inhibitors of SARS-CoV-2 cell entry (AID 1645845; calls by dose curve; note: nearly all actives have a fitted effect of over 50% in size); conditions: cell viability (SARS-CoV-2 entry assay cells); series mostly up to 57.1 µM
# How it was run: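 Expi293F/hACE2 cells seeded overnight; cpd pin-transferred in DMSO, 1 h preincubation, + media, 48 h 37 C 5% CO2; ATPLite 1step luminescence; normalized to cells and no cells.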
# [7] = Primary qHTS to identify inhibitors of SARS-CoV-2 cell entry (AID 1645846; calls by dose curve; note: nearly all actives have a fitted effect of over 45% in size); conditions: SARS-CoV-2 pseudovirus cell entry assay, luminescence; activity change, negative = inhibition: at 57.1 µM (top of the series) unless noted; series mostly up to 57.1 µM
# How it was run: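 Entry measured by luciferase signal 48 h after adding SARS-CoV-2-S pseudotyped MLV particles to HEK293-ACE2 cells preincubated 1 h with compounds. Normalisation: bald particles and spike particles.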
# [8] = target: Cytochrome P450 3A4 (Homo sapiens) (UniProt P08684); assay: Cytochrome P450 family 3 subfamily A member 4 (CYP3A4) small molecule antagonists: luciferase qHTS assay (AID 1645841; active = well fitted curve in the direction sought with a large enough effect in the repeat runs; an effect the other way counts as inactive or inconclusive; note: nearly all actives have a fitted effect of over 45% in size); conditions: P450-Glo CYP3A4 enzyme assay, luciferin luminescence; series mostly up to 57.4 µM
# How it was run: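 P450-Glo CYP3A4 enzyme with proluciferin substrate was preincubated with DMSO-dissolved compounds for 10 min at room temperature. NADPH regeneration solution started a 1 h reaction. Detection reagent stopped it, and luminescence was read after 20 min.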
# [9] = A High-Content qHTS Against Drug Library for the Identification of Small Molecules that Inhibit DYT1 Early Onset Primary Dystonia-Associated Cell Pathology (AID 1645839; calls by dose curve); conditions: HEK293 Flp-In EGFP-delE TorsinA, punctate imaging, 48 h; series mostly up to 91.7 µM
# How it was run: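 Readout: %pathology, the punctate EGFP-TorsinA distribution from imaging, as the primary channel and cell count as the toxicity counterscreen. HEK293 Flp-In cells expressing delE TorsinA were induced with tetracycline and treated with compound for 48 h.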
# Chain of Cytochrome P450 2C9 (Homo sapiens) (P11712 whole entry, looked up): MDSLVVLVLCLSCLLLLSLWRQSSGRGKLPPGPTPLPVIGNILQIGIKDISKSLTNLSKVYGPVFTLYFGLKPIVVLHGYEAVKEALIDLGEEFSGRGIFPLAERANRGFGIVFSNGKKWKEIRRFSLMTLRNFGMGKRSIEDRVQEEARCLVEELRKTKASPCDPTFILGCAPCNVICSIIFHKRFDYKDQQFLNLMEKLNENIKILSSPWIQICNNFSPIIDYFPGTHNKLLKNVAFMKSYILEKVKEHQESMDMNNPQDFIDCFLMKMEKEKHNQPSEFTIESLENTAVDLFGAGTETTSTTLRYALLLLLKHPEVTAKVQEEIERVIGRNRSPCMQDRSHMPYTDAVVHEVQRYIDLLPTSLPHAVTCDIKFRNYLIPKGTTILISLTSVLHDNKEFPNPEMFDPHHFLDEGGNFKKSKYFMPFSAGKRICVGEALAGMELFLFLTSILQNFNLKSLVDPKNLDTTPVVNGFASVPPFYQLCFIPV
# Chain of Papain (Carica papaya) (P00784 whole entry, looked up, the tested form may be a part): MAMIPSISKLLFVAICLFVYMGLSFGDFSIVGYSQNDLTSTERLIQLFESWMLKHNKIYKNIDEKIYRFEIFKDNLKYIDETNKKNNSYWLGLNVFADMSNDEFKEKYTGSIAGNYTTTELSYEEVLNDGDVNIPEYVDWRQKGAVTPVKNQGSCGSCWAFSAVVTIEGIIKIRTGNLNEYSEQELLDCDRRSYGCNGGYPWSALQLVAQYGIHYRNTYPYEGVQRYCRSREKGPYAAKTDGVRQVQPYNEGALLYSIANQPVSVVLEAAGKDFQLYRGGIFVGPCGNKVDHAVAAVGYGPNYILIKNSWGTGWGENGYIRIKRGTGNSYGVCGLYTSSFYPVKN
# Chain of Cytochrome P450 2D6 (Homo sapiens) (P10635 whole entry, looked up): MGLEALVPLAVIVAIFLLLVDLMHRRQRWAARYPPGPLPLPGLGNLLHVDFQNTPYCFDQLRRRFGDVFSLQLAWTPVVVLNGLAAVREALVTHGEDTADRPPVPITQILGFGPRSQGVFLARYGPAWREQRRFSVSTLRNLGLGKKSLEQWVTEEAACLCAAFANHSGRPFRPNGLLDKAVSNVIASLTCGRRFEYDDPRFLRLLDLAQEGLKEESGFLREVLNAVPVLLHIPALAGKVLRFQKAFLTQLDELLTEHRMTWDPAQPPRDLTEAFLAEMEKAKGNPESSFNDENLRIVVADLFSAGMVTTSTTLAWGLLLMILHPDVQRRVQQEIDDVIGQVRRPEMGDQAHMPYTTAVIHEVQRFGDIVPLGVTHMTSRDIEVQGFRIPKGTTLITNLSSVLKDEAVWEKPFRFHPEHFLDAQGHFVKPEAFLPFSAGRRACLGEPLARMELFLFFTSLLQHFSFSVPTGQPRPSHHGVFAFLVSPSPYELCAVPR
# Chain of Cytochrome P450 3A4 (Homo sapiens) (P08684 whole entry, looked up): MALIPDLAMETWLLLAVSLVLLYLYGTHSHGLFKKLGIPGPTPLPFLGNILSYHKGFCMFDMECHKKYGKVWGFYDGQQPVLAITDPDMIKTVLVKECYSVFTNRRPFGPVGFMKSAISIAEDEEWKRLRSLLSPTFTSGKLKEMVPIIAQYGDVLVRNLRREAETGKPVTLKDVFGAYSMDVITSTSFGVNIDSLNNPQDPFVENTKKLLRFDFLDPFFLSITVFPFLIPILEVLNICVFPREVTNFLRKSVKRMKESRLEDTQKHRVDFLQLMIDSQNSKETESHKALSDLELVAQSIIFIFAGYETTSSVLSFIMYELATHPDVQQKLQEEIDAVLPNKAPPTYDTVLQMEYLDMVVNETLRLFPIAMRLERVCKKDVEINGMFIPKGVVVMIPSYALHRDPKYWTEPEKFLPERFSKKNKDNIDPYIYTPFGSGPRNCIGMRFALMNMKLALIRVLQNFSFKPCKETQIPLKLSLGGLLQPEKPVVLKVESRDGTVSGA
smiles,measurement,setting,value
COc1cc(C(O)CN)ccc1O (centres undefined),Potency,[1],inactive
same,Potency,Papain (Carica papaya),inactive
CC(=O)NCCc1c[nH]c2ccccc12,Potency,[1],inactive
same,Potency,Papain (Carica papaya),inactive
same,Potency,[2],inactive
same,Potency,[3],inactive
CC(C)Oc1cccnc1N(C)C1CCN(Cc2ccccc2)CC1,Potency,[1],inactive
same,Potency,Papain (Carica papaya),inactive
C[C@]12CCC3C(CC[C@H]4C[C@H](O)CC[C@]34C)C1CC[C@@H]2C(=O)CO (some centres undefined),Potency,[1],inactive
same,Potency,Papain (Carica papaya),inactive
c1ccc2sc(C3(N4CCCCC4)CCCCC3)cc2c1,Potency,[1],inactive
same,Potency,Papain (Carica papaya),inactive
CCCN1CCC[C@H](c2cccc(O)c2)C1,Potency,[1],inactive
same,Potency,Papain (Carica papaya),inactive
O=C(O)c1ccccn1,Potency,[4],inactive
same,Potency,[5],inactive
same,Potency,[6],inactive
same,"activity change, negative = inhibition",[7],-3.73%
NC(CCP(=O)(O)O)C(=O)O (centres undefined),Potency,[1],inactive
same,Potency,Papain (Carica papaya),inactive
CCCN(CCC)[C@@H]1CCc2ccc(O)cc2C1,Potency,[1],inactive
same,Potency,Papain (Carica papaya),inactive
COc1ccc(C(c2ccc(OC)cc2)C(Cl)(Cl)Cl)cc1,Potency,[4],inactive
same,Potency,[5],1.49 µM (active)
NC(=NCCC[C@H](N)C(=O)O)N[N+](=O)[O-],Potency,[1],inactive
same,Potency,Papain (Carica papaya),inactive
C[C@]12COC(=O)C[C@@H]1CC[C@@H]1[C@H]2CC[C@@]2(C)[C@H]1CC[C@]2(C)O,Potency,[4],inactive
same,Potency,[5],inactive
Oc1ccc2c3c1O[C@H]1c4[nH]c5c(c4C[C@@]4(O)[C@@H](C2)N(CC2CC2)CC[C@]314)C[C@@]1(O)[C@H]2Cc3ccc(O)c4c3[C@@]1(CCN2CC1CC1)[C@H]5O4,Potency,[1],inactive
same,Potency,Papain (Carica papaya),inactive
Nc1ccc([N+](=O)[O-])cc1,Potency,[4],inactive
same,Potency,[5],inactive
CCOP(=O)(NC(C)C)Oc1ccc(SC)c(C)c1 (centres undefined),Potency,[4],3.88 µM (active)
same,Potency,[5],9.47 µM (active)
CCC1(CCC(C)C)C(=O)NC(=O)NC1=O,Potency,[4],inactive
same,Potency,[5],inactive
same,Potency,[2],inactive
same,Potency,[3],inactive
CN[C@@H]1C[C@@H](c2ccc(Cl)c(Cl)c2)c2ccccc21,Potency,[1],inactive
same,Potency,Papain (Carica papaya),inactive
NC(CP(=O)(O)O)C(=O)O (centres undefined),Potency,[1],inactive
same,Potency,Papain (Carica papaya),inactive
CC(=O)[C@H]1CCC2C3CC[C@H]4C[C@H](O)CC[C@]4(C)C3CC[C@@]21C (some centres undefined),Potency,[1],inactive
same,Potency,Papain (Carica papaya),inactive
O=C1CCCN1CC#CCN1CCCC1,Potency,[1],inactive
same,Potency,Papain (Carica papaya),inactive
Cc1nccc2c1[nH]c1ccccc12,Potency,[1],inactive
same,Potency,Papain (Carica papaya),28.2 µM (active)
O=C(O)c1ccccc1O,Potency,[4],inactive
same,Potency,[8],inactive
same,Potency,[5],inactive
O=C(Cc1ccc(Cl)c(Cl)c1)N1CCCCC1CN1CCCC1 (centres undefined),Potency,[1],inactive
same,Potency,Papain (Carica papaya),inactive
O=C(O)Cc1cnc[nH]1,Potency,[1],inactive
same,Potency,Papain (Carica papaya),inactive
OCCCBr,Potency,[4],inactive
Cc1ccc(Cl)c(O)c1,Potency,[4],inactive
same,Potency,[5],inactive
same,Potency,[2],inactive
same,Potency,[3],inactive
C[N+]1(C)C2CCC1CC(OC(=O)C(CO)c1ccccc1)C2 (centres undefined),Potency,[1],inactive
same,Potency,Papain (Carica papaya),inactive
CC(C)(C)NC[C@H](O)c1ccc(O)cc1Cl,Potency,[9],inactive
same,Potency,[4],inactive
same,Potency,[5],inactive
same,Potency,[2],inactive
same,Potency,[3],inactive
CC(N[C@H]1C[C@H]1c1ccccc1)c1ccc2c(c1)OCCO2 (some centres undefined),Potency,[1],inactive
same,Potency,[2],inactive
same,Potency,[3],inactive
C[C@@H](N)Cc1cnc[nH]1,Potency,[1],inactive
same,Potency,Papain (Carica papaya),inactive
COC[C@H]1OC(=O)c2coc3c2[C@@]1(C)C1=C(C3=O)[C@@H]2CC[C@H](O)[C@@]2(C)C[C@@H]1OC(C)=O,Potency,[1],inactive
same,Potency,[2],0.58 µM (active)
same,Potency,[3],0.58 µM (active)
O=C(O)[C@@H]1CCN1,Potency,[1],inactive
same,Potency,Papain (Carica papaya),inactive
CCCCC(CC)COC(=O)c1ccccc1C(=O)OCC(CC)CCCC (centres undefined),Potency,[4],inactive
CCCN(CCC)C1CCc2ccc(O)cc2C1 (centres undefined),Potency,[1],inactive
same,Potency,Papain (Carica papaya),inactive
S=C(NC1CCCCC1)N1CCC(c2cnc[nH]2)CC1,Potency,[1],inactive
same,Potency,Papain (Carica papaya),inactive
same,Potency,[2],inactive
same,Potency,[3],inactive
